Source: PubChem BioAssay
Activity calls are given as the source filed them.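 The calls were made as follows, unless noted: active = inhibition of the reporter signal at or above 50%; inactive = inhibition below 50%.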

Key:
[1] = inhibitors of TNFa-induced NFkB p65 translocation, primary screen, imaging, HUVEC, MLSMR starter and 10KST1 sets (AID 438;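 active = inhibition above 20% together with a positive visual image hit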;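 also: compound added about 3h40 before a 20 min TNFalpha stimulation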;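 as to inhibition: signal is the nuclear over cytoplasmic p65 intensity ratio per well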); conditions: HUVEC TNFa-induced p65 nuclear translocation; cell count: measured here: nuclei count (cytotoxicity indicator), at 2.08 µM; inhibition: at 2 µM, stronger effect = higher value, 0% TNFa-plus-vehicle, 100% no-TNFa wells
[2] = inhibitors of mutant huntingtin aggregation, primary screen, imaging, exon1htt(103Q)mCFP cells, high-content imaging (AID 483;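 active = visual image review flags a hit and inhibition of aggregation exceeds 20%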;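 also: compound exposure lasted 3 days before fixation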;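 as to nuclei count: percent of the per-plate median nuclei count of sample wells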); conditions: exon1htt(103Q)mCFP cell line, aggregate imaging, at 2 µM; inhibition of aggregation: stronger effect = higher value; nuclei count: measured here: cell count, toxicity
[3] = inhibitors of E-selectin induction by TNFa, primary screen, imaging, HUVEC, immunofluorescence, MLSMR starter and 10KST1 sets (AID 487;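 active = visually confirmed hit in the image check and inhibition above 20%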;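 as to inhibition: signal is fraction of cell area covered by stained E-selectin grains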;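 as to nuclei count: 100% = median nuclei count of all wells on the same plate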); conditions: HUVEC TNFalpha-induced E-selectin immunofluorescence imaging, at 2 µM; inhibition: stronger effect = higher value; nuclei count: measured here: cell number, toxicity
[4] = target: Voltage-gated potassium channel subunit beta-2 (Rattus norvegicus) (UniProt P62483); test: KvBeta enzyme negative modulators, primary screen, biochemical, NADPH fluorescence (AID 622;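 active = fluorescence slope higher than the sample average by over 3 SD, cut at about -0.22 in these data, passing the limit was not always enough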;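 also: slope of raw intensity against log time taken from 70 to 1610 s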); conditions: recombinant KvBeta, 4-cyanobenzaldehyde reduction, at 10 µM, stronger effect = higher value
[5] = target: Voltage-gated potassium channel subunit beta-2 (Rattus norvegicus) (UniProt P62483); test: KvBeta positive modulators, primary screen, biochemical, NADPH fluorescence (AID 623;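 active = NADPH fluorescence slope more negative than the mean of all samples by about 3 SD, 99.7% confidence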;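 also: fluorescence intensity change per second fitted from 20 to 320 s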); conditions: Recombinant KvBeta, NADPH fluorescence decrease slope, 10 min; at 10 µM; stronger effect = lower value
[6] = target: Alpha-2C adrenergic receptor (Homo sapiens) (UniProt P18825); test: modulators of alpha2C/GIRK thallium flux, primary screen, cell-based, HEK293 alpha2C/GIRK1/2 (AID 624;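 active = fluorescence slope after compound addition differing from the mean of all screened samples at 99.7% confidence, in either direction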;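 also: slope of fluorescence ratio to pre-addition baseline per second over 15 to 24 s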); conditions: thallium flux BTC fluorescence, at 10 µM, actives lie on both sides
[7] = inhibitors of Sendai virus-induced IRF3 signaling, primary screen, TLR/RLR signaling modifier project, cell-based, Sendai virus stimulus, luciferase, 10K MLSCN set (AID 602276;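 active = inhibition at or above 50% at 10 µM; inactive = inhibition below 50%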;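 also: firefly luciferase from ISG56 promoter only with Renilla not read in this screen; 0% = Sendai virus plus DMSO and 100% = medium plus DMSO without virus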); conditions: HEK293 RL24 IRF3 luciferase reporter, at 10 µM, stronger effect = higher value
[8] = inhibitors of poly I:C-induced TLR3 signaling, primary screen, cell-based, poly I:C stimulus, luciferase, 10K MLSCN set (AID 602277); conditions: HEK293-TLR3 RL24 IRF3 luciferase reporter, at 10 µM, stronger effect = higher value

Sequence of Voltage-gated potassium channel subunit beta-2 (Rattus norvegicus) (P62483 whole entry, looked up): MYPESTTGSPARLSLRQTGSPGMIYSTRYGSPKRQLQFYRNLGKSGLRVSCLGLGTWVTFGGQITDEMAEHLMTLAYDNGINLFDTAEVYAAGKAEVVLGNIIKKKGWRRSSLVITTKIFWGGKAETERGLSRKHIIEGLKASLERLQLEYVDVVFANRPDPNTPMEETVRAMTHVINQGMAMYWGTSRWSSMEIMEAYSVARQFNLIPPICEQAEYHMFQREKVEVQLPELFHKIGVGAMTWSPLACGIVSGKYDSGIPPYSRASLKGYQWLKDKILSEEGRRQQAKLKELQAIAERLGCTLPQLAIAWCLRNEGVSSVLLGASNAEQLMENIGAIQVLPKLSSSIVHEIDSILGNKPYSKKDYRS
Sequence of Alpha-2C adrenergic receptor (Homo sapiens) (P18825 whole entry, looked up): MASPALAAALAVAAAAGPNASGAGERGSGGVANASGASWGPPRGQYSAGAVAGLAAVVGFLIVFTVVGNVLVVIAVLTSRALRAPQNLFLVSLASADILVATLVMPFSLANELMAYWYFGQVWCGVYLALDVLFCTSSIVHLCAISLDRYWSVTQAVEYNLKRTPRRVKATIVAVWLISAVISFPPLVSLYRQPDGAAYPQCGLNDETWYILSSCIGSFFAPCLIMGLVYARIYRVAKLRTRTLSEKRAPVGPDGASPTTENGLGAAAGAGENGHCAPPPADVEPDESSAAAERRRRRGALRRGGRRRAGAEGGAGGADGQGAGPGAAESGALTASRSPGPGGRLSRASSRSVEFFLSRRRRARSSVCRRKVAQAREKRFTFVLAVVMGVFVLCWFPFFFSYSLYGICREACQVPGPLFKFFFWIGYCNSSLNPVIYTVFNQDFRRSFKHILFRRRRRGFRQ

Row | SMILES | cell count [1] | inhibition [1] | inhibition of aggregation [2] | nuclei count [2] | inhibition [3] | nuclei count [3] | fluorescence slope [4] | NADPH fluorescence slope [5] | slope [6] | inhibition [7] | inhibition [8]
1 | O=C(NCC1COc2ccccc2O1)c1ccc(NC(=O)c2ccco2)cc1 (centres undefined) | 752 | -3.6% (inactive) | 22.7% (inactive) | 106% | -120% (inactive) | 120% | -0.435 (inactive) | -2.6e-05 (inactive) | 0.00329 (inactive) | 7.34% (inactive) | 20% (inactive)
2 | COc1cc(C2C(C#N)=C(N)OC3=C2C(=O)CC(C)(C)C3)ccc1OC(=O)N1CCOCC1 (centres undefined) | 482 | -36.6% (inactive) | 13.8% (inactive) | 86.6% | -75% (inactive) | 112% | -0.511 (inactive) | 1.1e-05 (inactive) | 0.00692 (inactive) | -15.1% (inactive) | 11.1% (inactive)
3 | CCN1CCN(Cc2ccc(NC(=O)Nc3ccccc3)cc2)CC1 | 552 | -7.5% (inactive) | -20.2% (inactive) | 56.6% | -49.1% (inactive) | 102% | -0.605 (inactive) | -1.7e-05 (inactive) | 0.00679 (inactive) | 10.6% (inactive) | -14.4% (inactive)
4 | Cc1cc(C(F)F)n2nc(C(=O)Nc3ccc(S(=O)(=O)N4CCCCCC4)cc3)nc2n1 | 602 | -6.2% (inactive) | 9.9% (inactive) | 85.5% | -59.4% (inactive) | 96.2% | -0.566 (inactive) | 2.4e-05 (inactive) | 0.00419 (inactive) | 17.7% (inactive) | 22.1% (inactive)
5 | Clc1cccc(Cl)c1COc1ccncc1 | 353 | 4.4% (inactive) | 11.7% (inactive) | 89.4% | 7.5% (inactive) | 104% | -0.516 (inactive) | 7.2e-05 (inactive) | 0.00644 (inactive) | -16.2% (inactive) | -12% (inactive)
6 | Cc1sc2nc(SCC(=O)N3CCN(CCO)CC3)n(-c3ccccc3)c(=O)c2c1C | 397 | 7% (inactive) | -7.3% (inactive) | 111% | -55% (inactive) | 121% | -0.456 (inactive) | -4.5e-05 (inactive) | 0.00574 (inactive) | 16.8% (inactive) | 31% (inactive)
7 | CCC(=O)c1ccc(OCC(O)CN2CCN(S(=O)(=O)N3CCCCC3)CC2)cc1 (centres undefined) | 450 | 1.3% (inactive) | -4.1% (inactive) | 102% | -47.7% (inactive) | 184% | -0.592 (inactive) | -1.7e-05 (inactive) | 0.00309 (inactive) | 14.1% (inactive) | 9.85% (inactive)
8 | COC(=O)CCC(=O)Nc1ccc(OC)cc1 | 418 | 0% (inactive) | -15.3% (inactive) | 108% | 31.8% (inactive) | 101% | -0.51 (inactive) | -5.9e-05 (inactive) | 0.00654 (inactive) | 8.73% (inactive) | 19.4% (inactive)
9 | Cc1onc(-c2ccccc2)c1C(=O)N1CCN(C(=O)c2ccco2)CC1 | 601 | 2.2% (inactive) | -0.2% (inactive) | 111% | -20.4% (inactive) | 93.8% | -0.5 (inactive) | -4.3e-05 (inactive) | 0.00556 (inactive) | 14.1% (inactive) | 20.5% (inactive)
